How the values were obtained:
[1] = biological target: T1, Aspartate--tRNA(Asp/Asn) ligase (Mycobacterium tuberculosis (strain ATCC 25618 / H37Rv)) (UniProt P9WFW3); assay: Assay for Asp RNA synthetase-1 from Mycobacterium tuberculosis; assay type: functional; parameters: scale not given: direction of the effect not stated beside the values; settings: 30 µM; further: in the data most compounds retested in dose-response had high values
T1 sequence (whole entry): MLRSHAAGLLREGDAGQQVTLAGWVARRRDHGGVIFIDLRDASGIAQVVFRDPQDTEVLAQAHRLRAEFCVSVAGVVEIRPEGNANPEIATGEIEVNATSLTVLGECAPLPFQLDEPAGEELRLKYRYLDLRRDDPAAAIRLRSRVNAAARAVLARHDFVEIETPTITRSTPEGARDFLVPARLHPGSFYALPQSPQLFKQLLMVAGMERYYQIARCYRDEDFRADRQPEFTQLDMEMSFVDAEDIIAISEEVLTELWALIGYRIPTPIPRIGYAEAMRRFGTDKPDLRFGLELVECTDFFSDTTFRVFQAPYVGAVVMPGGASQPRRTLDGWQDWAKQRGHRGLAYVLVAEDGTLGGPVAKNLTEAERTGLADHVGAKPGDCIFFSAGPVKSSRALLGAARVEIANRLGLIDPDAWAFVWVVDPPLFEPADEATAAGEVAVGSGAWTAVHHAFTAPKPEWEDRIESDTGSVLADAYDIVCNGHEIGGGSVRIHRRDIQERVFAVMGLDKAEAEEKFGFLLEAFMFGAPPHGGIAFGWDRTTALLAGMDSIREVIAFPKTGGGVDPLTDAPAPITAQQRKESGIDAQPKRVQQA

[2] = biological target: Shiga toxin 2 (Escherichia coli O157:H7) (UniProt P09385+P09386); assay: E. coli 0.157:H7 Shiga Toxin SOP - stx2 screening assay; assay type: functional; parameters: scale not given: direction of the effect not stated beside the values; settings: 30 µM

Row | Compound | Percent Effect [1] [%] | Percent Effect [2] [%]
1 | CCn1nc(-c2ccccc2F)ccc1=O | 0.691 | -6.78
2 | CNc1snc(C)c1C(=O)N1CCCC(n2ccnc2C(C)C)C1 (centres undefined) | 1.51 | 3.71
3 | O=C(c1ccsc1)N1C[C@@H]2C[C@@H](c3nnc(C4CC4)o3)O[C@@H]2C1 | 6.08 | -18.3
4 | c1cnc(N2CCCC(NCc3cccc4c3OCCO4)C2)nc1 (centres undefined) | -1.35 | 4.24
5 | Cc1nc(CCNC(=O)N2CCC(Cc3cnn(C)c3)C2)cs1 (centres undefined) | -5.21 | -13.9
6 | Cc1cccc(-c2noc(CN3CCC(N4CCNC4=O)CC3)n2)c1 | 0.152 | 11.2
7 | O=C(CCNC(=O)C1CCCC1)NCc1cccnc1-n1cncn1 | 0.59 | 23.7
8 | CN(C)c1nccc(N2CCO[C@H]3CN(CC4CCOCC4)C[C@H]32)n1 | -1.41 | -89.3
9 | O=C(CCCc1nnc(-c2ccccc2)o1)N1CCN(CCO)CC1 | 2.54 | -26.3
10 | Cn1cnnc1C1CCN(C(=O)CCCOc2ccccc2F)CC1 | 0.819 | -1.48
11 | COc1cccc(-n2c(C)cc(C(=O)NS(C)(=O)=O)c2C)c1 | -1.31 | 4.7
12 | CN(Cc1cnn(C)c1)C(=O)NCc1csc(Br)c1 | 4.08 | 32.1
13 | Cc1ccc(F)cc1S(=O)(=O)NCc1cccnc1N(C)C | 4.75 | -16.9
14 | CCOC(=O)N1CCN(C(=O)c2sc(-c3ccc(F)cc3)nc2C)CC1 | -0.364 | 8.24
15 | Cn1cccc1C(=O)N1CCc2ncc(Cn3cccn3)n2CC1 | -0.291 | -19.1
16 | COc1cc(CNC(=O)C2CC(=O)N(C(C)C)C2)ccn1 (centres undefined) | -1.66 | -62.3
17 | CCOCCC(=O)Nc1cccc(Oc2ccccn2)c1 | 5.81 | -31.9

From ChEMBL document CHEMBL3988442, “University of Dundee, Small-Polar-MMV Screening Library” (2021)
